Source: PubChem (several laboratories)
TPT1 inhibitor: C. albicans TPT1 enzyme inhibition. recombinant caTPT1, FP RNA substrate dephosphorylation. inhibition, % at 5 µM. 300,000 compounds, 0.81% hits;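 active = inhibition above the mean of all tested compounds plus 3 SD, set per screening campaign, cut at about 24% in these data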;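 note: plate controls were DMSO alone for no effect and ferristatin control at 100 nM for full effect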
Rpn11 block: Rpn11 (human) deubiquitinase inhibition. inhibition, % at 20 µM. 360,000 compounds, 0.59% hits. human 26S proteasome, Ub4-pepOG fluorescence polarization; 20S core pre-blocked with epoxomicin;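 active = inhibition at 20 µM, scaled to each plate's controls, above about 33%, limit read from the data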
Target sequence (O00487 whole entry, looked up): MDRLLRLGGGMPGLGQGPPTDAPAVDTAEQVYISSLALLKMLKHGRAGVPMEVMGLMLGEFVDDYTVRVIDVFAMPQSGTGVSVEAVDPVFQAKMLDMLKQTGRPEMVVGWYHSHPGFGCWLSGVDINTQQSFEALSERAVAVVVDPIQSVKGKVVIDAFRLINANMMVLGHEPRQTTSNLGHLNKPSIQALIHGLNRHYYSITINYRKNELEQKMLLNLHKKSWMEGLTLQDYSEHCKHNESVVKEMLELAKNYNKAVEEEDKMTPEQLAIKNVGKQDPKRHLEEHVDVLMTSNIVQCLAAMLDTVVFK
HNF4A DNA FP: change in binding of human HNF4 alpha to DNA; HNF4a-FITC DNA binding, fluorescence polarization, 1 h; activity change, % at 10 µM; AID 1224865; 360,000 compounds, 0.3% hits; in the data active = activity change above about 30%, passing the limit was not always enough
Myeloid diff 2: myeloid differentiation induction; ER-HoxA9 myeloid progenitors, lysozyme-GFP differentiation, flow cytometry; calls only at 10 µM; 360,000 compounds, 1% hits;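 active = normalized GFP-positive differentiation at or above the plate's own cutoff, the solvent-only control mean plus 3 SD; inconclusive = no clear call, values can overlap the other calls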;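 note: cells exposed to compound for four days before flow analysis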
caTPT1 confirm: confirmation of Candida albicans TPT1 inhibitors | shares compounds with TPT1 inhibitor | recombinant caTPT1, fluorescence polarization, RNase T1 coupled | inhibition, % at 5 µM | 2,400 compounds, 74% hits;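 active = inhibition above the primary screen limit, the mean inhibition of all tested compounds plus 3 SD, cut at about 25% in these data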
RNase T1 inh: RNase T1 inhibition in TPT1 counter-screen; 2,400 compounds, 83% hits; AID 2153; RNase T1 cleavage, fluorescence polarization, 1536-well; inhibition, % at 5 µM; shares compounds with TPT1 inhibitor;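 active = inhibition above the solvent-only control well mean plus 3 SD, limit set per screening run, cut at about 23% in these data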;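 note: plate controls were DMSO wells with enzyme for no effect and wells without RNase T1 for full effect; inhibitors block cleavage so intact labeled substrate keeps polarization high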
Target sequence (P00651 whole entry, looked up): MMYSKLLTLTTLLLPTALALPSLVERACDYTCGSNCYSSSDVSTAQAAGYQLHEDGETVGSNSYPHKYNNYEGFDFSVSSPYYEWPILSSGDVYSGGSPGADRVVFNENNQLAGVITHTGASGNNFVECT
Starred values were filed as active, the others as inactive; i = inactive; ? = inconclusive; . = no result given; + = active, no number. A selection: hits, their analogues and other compounds. The true share with any hit is near 2.1%.

SMILES	TPT1 inhibitor	Rpn11 block	HNF4A DNA FP	Myeloid diff 2	caTPT1 confirm	RNase T1 inh
O=C(CCN1CCC(c2cccs2)=N1)c1cccs1	27.6*	11.0	3.7	i	4.6	9.5
Nn1c(SCC(=O)Nc2ccc3c(c2)OCCO3)nnc1-c1ccccn1	-3.3	6.6	0.8	i	.	.
Oc1ccc2ccccc2c1-c1sc(Nc2ccccc2)n[n+]1-c1ccc(F)cc1	29.2*	-31.0	-67.6	i	-11.9	2.5
O=C1/C(=C/c2ccc(Br)cc2)Oc2cc(O)ccc21	63.3*	37.6	8.1	i	76.7*	79.0*
COc1ccc(C(C(=O)NC(C)(C)C)n2c(=O)c(-c3ccco3)nc3ccccc32)cc1 (stereo not given)	.	.	17.2	i	.	.
O=C(Cn1cnc2ccccc21)N/N=C/c1cccc([N+](=O)[O-])c1	35.6*	-11.5	0.5	i	8.0	9.6
COc1cccc(C(C(=O)NCc2ccccc2)N2CCN(c3cccc(C)c3C)CC2)c1OC (stereo not given)	.	.	1.6	i	.	.
CC1(C)CC(=O)C2=C(C1)OC(N)=C(C#N)C21CCN(Cc2ccccc2)CC1	26.9*	-14.7	1.2	i	21.8	32.5*
O=C(CC(C(=O)O)c1ccccc1)Nc1cccc2ccccc12 (stereo not given)	30.0*	-0.4	2.4	i	4.7	7.6
CC(=O)N(C)c1ccc(N=Cc2c(O)ccc3ccccc23)cc1	-0.7	3.8	5.9	i	.	.
CC1Sc2ccc(S(=O)(=O)N3CCC(C(=O)N4CCN(C)CC4)CC3)cc2NC1=O (stereo not given)	-0.6	11.1	3.0	?	.	.
CCN(CC)C(=O)c1ncn(C)c1C(=O)N(CC)CC	.	-5.4	-2.0	i	.	.
CC(NS(=O)(=O)c1ccc([N+](=O)[O-])cc1)C(c1cccs1)N1CCOCC1 (stereo not given)	36.0*	1.2	-0.3	i	5.9	10.8
CC(=O)c1ccccc1NCC(=O)Nc1ccc(C)cc1	+	0.5	-3.4	i	17.8	29.0*
COc1cc(/C=C/c2sc3ccccc3[n+]2CCCS(=O)(=O)[O-])ccc1O	85.5*	.	86.7*	i	96.7*	100.9*
Cc1ccc(CNC(=O)C2CCC(=O)N(Cc3ccc(Cl)cc3)C2)cc1F (stereo not given)	.	-4.0	4.4	i	.	.
CCCCCCCCNC(=O)c1ccc(C)cc1	37.1*	.	.	.	12.8	19.9
Cc1ccc(-c2nc(CN3CCCCC3c3cccc(F)c3)c(C)o2)o1 (stereo not given)	33.1*	27.8	18.5	i	23.3	29.7*
COc1ccc(NC(=O)/C=C/c2ccc(S(=O)(=O)N3CCOCC3)cc2)cc1	.	-3.3	-0.5	i	.	.
CC(=O)N1CCC2(CC1)C(C#N)=C(N)OC1=C2C(=O)CC(C)(C)C1	1.9	-0.2	-1.6	i	.	.
Clc1ccc(OCCn2ccnc2)cc1Cl	59.7*	5.5	-0.2	?	5.9	7.7
NC(=S)NN=C1CSSC1	.	25.6	1.6	?	.	.
C[n+]1cc(C(=O)N2CCCCC2)ccc1/C=C/c1c[nH]c2ccccc12	132.2*	.	146.6	i	108.7*	108.6*
CC(C)(C)c1ccc(/C=C2\Oc3cc(O)ccc3C2=O)cc1	30.4*	30.0	11.0	i	66.7*	72.5*
COc1ccc(/C=C/C(=O)C2C(=O)C=C(C)OC2=O)cc1O (stereo not given)	25.4*	-1.6	0.0	i	18.2	30.2*
SMILES	TPT1 inhibitor	Rpn11 block	HNF4A DNA FP	Myeloid diff 2	caTPT1 confirm	RNase T1 inh
CN(C)c1ccc(/C=C/C(=O)c2cc(Cl)ccc2O)cc1	39.8*	.	74.9*	i	50.0*	60.5*
O=[N+]([O-])c1cccc(/C=C/C=N/Nc2nc(N3CCCCC3)nc(N3CCCCC3)n2)c1	-1.4	0.1	-5.0	i	.	.
COC(=O)c1ccc2c(c1)C(=O)/C(=C/c1ccc(O)cc1)O2	28.3*	23.3	20.0	i	19.8	27.9*
CCOC(=O)COc1ccc(S(=O)(=O)N2CCN(c3ccccc3F)CC2)cc1	109.2*	1.4	1.1	i	7.0	10.2
CC(OC(=O)Cc1c[nH]c2ccccc12)C(=O)Nc1ccccc1[N+](=O)[O-] (stereo not given)	1.2	-3.8	-1.8	i	.	.
O=C(O)Cc1sc(NCCc2ccccc2)nc1-c1ccc(F)cc1	26.9*	14.1	5.6	+	1.7	7.6
